Screening results from PubChem BioAssay.
In the library only some 1.4% were active in any assay of this set; here they are far more common.
KCNH2 3.1 inh – qHTS for Inhibitors of KCHN2 3.1: Mutant qHTS; U2OS KCNH2 3.1, thallium flux FluxOr; hits give low values; activity change, % (tested at about 1.8 µM); 0.95% of 340,000 active;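 active = maximum activity change below -70%; inconclusive = maximum activity change from -70% to -50%; inactive = maximum activity change above -50%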;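 note: thallium influx rate constant from kinetic fluorescence after stimulation buffer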
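Kinetic fluorescence (2 min after stimulation buffer) measures Tl+ influx through KCNH2 3.1 expressed by viral transduction in U2OS cells; the rate constant is normalized against DMSO controls serving as positive and negative references.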
EPAC1 ag – qHTS for Agonist of cAMP-regulated guanine nucleotide exchange factor 3 (EPAC1): primary screen | Rap guanine nucleotide exchange factor 3 (Homo sapiens), O95398 | EPAC1 agonist qHTS, biochemical assay; response scale: 100% = response to 6.5 mM cAMP | Potency, µM (top dose mostly 154 µM), hits mostly activators | 0.073% of 360,000 active; note: nearly all actives have a fitted effect of over 60% in size
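Multi-concentration qHTS readout: loss of Rap1B-bound BODIPY-GDP fluorescence driven by 100 nM EPAC1 with excess GDP (50 uM), monitored kinetically at room temperature; agonist response expressed relative to 6.5 mM cAMP.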
EPAC2 antagonist – qHTS for Antagonist of cAMP-regulated guanine nucleotide exchange factor 2 (EPAC2): primary screen. Potency, µM (doses to about 114 µM), most hits filed as inhibitors. EPAC2 GEF exchange of Rap1B-BODIPY-GDP, fluorescence. 0.18% of 360,000 active. Rap guanine nucleotide exchange factor 4 (Homo sapiens), Q8WZA2. AID 720708, 2013; note: nearly all actives have a fitted effect of over 45% in size
Target sequence (Q8WZA2 whole entry, looked up): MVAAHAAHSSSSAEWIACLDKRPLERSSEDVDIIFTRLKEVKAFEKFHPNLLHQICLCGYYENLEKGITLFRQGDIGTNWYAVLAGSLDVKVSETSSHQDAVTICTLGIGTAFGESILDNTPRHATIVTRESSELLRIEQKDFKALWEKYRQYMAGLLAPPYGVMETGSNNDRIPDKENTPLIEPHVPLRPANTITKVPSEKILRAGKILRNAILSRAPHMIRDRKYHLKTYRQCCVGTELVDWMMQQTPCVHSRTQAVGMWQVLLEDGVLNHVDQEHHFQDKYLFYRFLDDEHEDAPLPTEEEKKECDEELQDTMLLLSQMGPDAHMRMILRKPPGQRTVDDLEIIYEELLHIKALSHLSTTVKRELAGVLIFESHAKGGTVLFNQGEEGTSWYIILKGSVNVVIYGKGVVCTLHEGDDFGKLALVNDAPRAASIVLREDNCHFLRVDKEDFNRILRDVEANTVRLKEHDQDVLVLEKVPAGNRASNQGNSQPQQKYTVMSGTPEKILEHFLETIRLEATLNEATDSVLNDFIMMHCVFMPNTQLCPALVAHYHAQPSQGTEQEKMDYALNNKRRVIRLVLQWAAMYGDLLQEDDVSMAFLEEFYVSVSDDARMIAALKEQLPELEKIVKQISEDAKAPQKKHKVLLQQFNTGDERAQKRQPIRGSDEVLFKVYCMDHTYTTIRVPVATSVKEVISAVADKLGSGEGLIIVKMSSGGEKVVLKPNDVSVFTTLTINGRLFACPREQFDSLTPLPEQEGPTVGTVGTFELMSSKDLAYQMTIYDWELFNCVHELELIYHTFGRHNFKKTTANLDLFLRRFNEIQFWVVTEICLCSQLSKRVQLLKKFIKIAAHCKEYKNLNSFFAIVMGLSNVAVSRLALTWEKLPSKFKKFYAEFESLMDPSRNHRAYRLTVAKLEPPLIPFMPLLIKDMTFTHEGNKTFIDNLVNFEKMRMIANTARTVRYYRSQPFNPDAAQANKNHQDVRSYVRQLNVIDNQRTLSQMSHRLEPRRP
EPAC2 ag – qHTS for Agonist of cAMP-regulated guanine nucleotide exchange factor 4 (EPAC2): primary screen | 0.079% of 360,000 active | AID 720711, 2013 | Rap guanine nucleotide exchange factor 4 (Homo sapiens), Q8WZA2 | EPAC2 activation, biochemical qHTS; response scale: 100% = 6.5 mM cAMP response | Potency, µM (top dose mostly 154 µM), usual class: activators; note: nearly all actives have a fitted effect of over 50% in size
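Each well held 100 nM EPAC2, 250 nM RAP1B-BODIPY-GDP and 50 uM GDP. Fluorescence, read at 5-min intervals to 30 min, was referenced to a 6.5 mM cAMP positive control.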
EPAC1 antag – qHTS for Antagonist of cAMP-regulated guanine nucleotide exchange factor 3 (EPAC1): primary screen | EPAC1 GEF assay, Rap1b-BODIPY-GDP exchange fluorescence | Rap guanine nucleotide exchange factor 3 (Homo sapiens), O95398 | 0.14% of 360,000 active | Potency, µM (top dose mostly 115 µM), actives largely listed as inhibitors; note: nearly all actives have a fitted effect of over 50% in size
KCNH2 WT inh – qHTS for Inhibitors of KCHN2 3.1: Wildtype qHTS. U2OS, BacMam KCNH2, thallium flux FluxOr; hits give low values. AID 720551, 2013. 0.37% of 340,000 active. activity change, % at 1.84 µM. Voltage-gated inwardly rectifying potassium channel KCNH2 (Homo sapiens), Q12809;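 active = maximum activity change below -70%; inconclusive = maximum activity change between -70% and -50%; inactive = maximum activity change above -50%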
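U2OS cells transduced with wild-type KCNH2 virus are loaded with FluxOr dye for 45 min, and thallium flux is measured in kinetic reads before and after stimulation buffer. Rate constants are normalized to DMSO controls.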
A number is an active result; n = inactive; u = inconclusive; x = no result given. Unless noted, calls come from the whole dose curve; as a rule, active = well fitted curve in the direction sought with a large enough effect; inconclusive = small, poorly fitted or top-dose-only effect, or another doubt; inactive = no such curve, though single readings can be large; an effect the other way counts as inactive or inconclusive.

SMILES	KCNH2 3.1 inh	EPAC1 ag	EPAC2 antagonist	EPAC2 ag	EPAC1 antag	KCNH2 WT inh
OCCC1CN(Cc2ccc(F)cc2)CCN1CCc1ccccc1 (stereo not given)	-79	n	n	n	n	n
CCCCc1nc(C(N)=O)c2[nH]c(=O)n(-c3ccc(OCC)cc3)c2n1	n	n	n	n	n	n
CCOC(=O)N1CCC(N2Cc3cccc(C(=O)Nc4ccc(CC)cc4)c3C2=O)CC1	-112	n	n	n	n	n
Cc1ccc(S(=O)(=O)N(C)C[C@@H]2Oc3ccc(NC(=O)Nc4cccc5ccccc45)cc3C(=O)N([C@H](C)CO)C[C@H]2C)cc1	n	n	n	n	n	n
COC(=O)c1c(C)c2c(C)cc3ccccn3c-2c1C(=O)OC	n	n	11µM	n	n	n
COc1cccc(C(=O)C2CCCN(C/C=C/c3ccccc3OC)C2)c1 (stereo not given)	n	n	n	n	n	n
COc1ccc(N2CC(C(=O)N3CCN(S(=O)(=O)c4ccc(F)c(F)c4)CC3)CC2=O)c(OC)c1 (stereo not given)	n	n	n	n	n	n
Cc1cc(C)n(CCCN2CCC(C(=O)Nc3cccc(-c4cccc(F)c4)c3)CC2)n1	-102	n	n	n	n	-105
COc1ccc(/C=C/C(=O)C23CC4CC(CC(C4)C2)C3)cc1CN1CCOCC1	n	n	n	n	u	n
COc1cccc(C(=O)CN2C3=NCCCN3c3ccccc32)c1	-93	n	n	n	n	n
CCOC(=O)C1(CCOc2ccccc2)CCN(Cc2ccc(OCCO)cc2)CC1	-110	n	n	n	n	-77
COc1ccc(-c2nc3ccccn3c2NCc2ccc3c(c2)OCO3)cc1	n	n	n	n	n	n
O=C(Cc1cccs1)N/N=C/C=C\c1ccccc1[N+](=O)[O-]	n	n	n	n	n	n
CCOC(=O)N1CCN(C(=O)C[C@@H]2C[C@@]3(C(=O)OC)CC(C)(C)CC=C3N(Cc3ccccc3)C2=O)CC1	x	n	n	n	n	x
O=C(CN1CCN(Cc2ccc(Cl)cc2)CC1)N/N=C/C=C/c1ccccc1[N+](=O)[O-]	-91	n	n	n	n	n
Cc1cc(N2CCOCC2)nc2ccc(NC(=S)NCCC(C)C)cc12	-88	n	n	n	n	n
CN1CCN(c2nc(-c3ccc(Cl)cc3Cl)nc3ccccc23)CC1	-124	n	n	n	n	n
CC/C(C)=N/Nc1cccc([N+](=O)[O-])c1	-93	n	n	n	u	n
Cc1ccc(SCc2cc(=O)c3c(=O)n(-c4ccccc4)[nH]c3[nH]2)cc1	n	n	n	n	79µM	n
CCN(CC)CCCN(C(=O)c1ccc(Br)cc1)c1nc(-c2ccc(OC)cc2)cs1	-109.3	n	n	n	n	-135.2
O=C(C[n+]1ccc(C(=O)NCc2ccccc2)cc1)c1ccc(Cl)cc1	n	n	n	n	n	n
COc1ccccc1CNC(=O)CN1C(=O)NC(c2ccccc2)(c2ccccc2)C1=O	n	n	n	n	n	n
COc1ccc(CCNC(=O)COC(=O)c2cc(S(=O)(=O)N3CCOCC3)ccc2C)cc1OC	x	n	n	n	n	n
COc1ccc(-c2[nH]ncc2-c2cnn(-c3ccccc3)c2)c(O)c1	n	n	n	n	n	n
C[C@@]12C(=O)Nc3ccc(F)cc3C(=O)N1[C@H]1c3cc(Br)ccc3OC[C@@H]1[C@@H]2c1ccccc1	u	n	n	n	u	n
SMILES	KCNH2 3.1 inh	EPAC1 ag	EPAC2 antagonist	EPAC2 ag	EPAC1 antag	KCNH2 WT inh
Cc1ccc(C(=O)N/C(=C\c2cn(C)c3ccccc23)C(=O)NCCCn2ccnc2)cc1	n	n	n	n	n	n
Cc1ccc(O)c(NC(=O)CSc2ccc(Cl)cc2)c1	-105.0	n	n	n	n	n
Cn1nc(C(=O)Nc2ccccc2N2CCCC2)c2ccccc2c1=O	n	n	n	n	n	n
CC1(c2nnnn2-c2ccc3c(c2)OCCO3)CCC(=O)N1CCCn1ccnc1 (stereo not given)	x	n	n	n	n	x
CCOC(=O)c1cc2c(ccn2C)n1Cc1ccccc1Cl	-89	n	u	n	n	x
C[C@H]1O[C@@H](n2cc(F)c(=O)[nH]c2=O)[C@H](O)[C@@H]1O	n	n	n	n	n	n
CN(CC(=O)Nc1ccc(Cl)c(C(F)(F)F)c1)C(=O)c1ccc2c(c1)OCCO2	n	79µM	n	n	n	n
CCCCN(C)c1c(C)nc2ccc(C(=O)Nc3cc(-c4ccccc4)ccc3OC)cn12	x	n	n	n	n	x
Cc1coc2c1C(=O)C(=O)c1c-2ccc2c1CCCC2(C)C	n	n	n	n	u	n
CCOc1ccc(CCN2C(=S)N([C@@H](Cc3ccc(O)cc3)CN3CCCC3CN3C(=S)NC[C@@H]3Cc3ccc(O)cc3)C[C@@H]2CC(C)C)cc1 (stereo not given in full)	n	n	n	n	n	-80
Cc1ccc(S(=O)(=O)N2C[C@H]3C(=O)C[C@@H](c4ccccc4)N(S(C)(=O)=O)[C@H]3C[C@H]2c2ccccc2)cc1	x	n	n	n	n	x
COC(=O)C(NC(=O)c1cccnc1Cl)C(C)C (stereo not given)	n	n	n	n	n	-120
CCc1nnc(NC(=O)Cc2c[nH]c3ccccc23)s1	-144	n	n	n	n	n
O=c1nc2s/c(=C\c3ccc(-c4ccccc4[N+](=O)[O-])o3)c(=O)n2nc1-c1ccccc1	x	112µM	n	70.8µM	n	n
COc1cc(C(=O)Nc2ccc(S(=O)(=O)N3CCCCC3)cc2)ccc1OCC(=O)N1CCOCC1	n	n	n	n	n	n
COc1ccc(CNc2nc3ccccc3n2C)c(OC)c1	n	n	n	n	n	n
Cc1ccc(C)c(S(=O)(=O)c2c[nH]c(=S)[nH]c2=O)c1	-82	n	n	n	n	n
Cc1ncc(CN2CCCC(C(=O)Nc3ccc(-c4cccc(F)c4)cc3)C2)n1C (stereo not given)	-84	n	n	n	n	n
O=C(/C=C/c1ccco1)Nc1cccc(S(=O)(=O)N2CCOCC2)c1	n	n	n	n	n	-107
O=C(Nc1ccnn1C1CCN(CC2CC=CCC2)CC1)c1ccccc1 (stereo not given)	n	n	n	n	n	n
Cc1nc(N2CCN(c3ccccn3)CC2)c2c(C)c(C(=O)Nc3ccc(F)cc3F)sc2n1	-93	n	n	n	n	n
Cc1ccc2oc(=O)c(/C=C(\O)c3ccco3)nc2c1	n	n	n	100µM	n	n
